Data: PubChem BioAssay AID1159580 (chemical genetic matrix, 2015)
In all, about 5,500 compounds went through this assay and about 2,000 (36%) were called active. Inconclusive results (about 18%) are left out. No stated cut-off is given here; in the data, active means normalized growth mostly below about 0.91 (no sharp cut-off); inconclusive means no clear call, values can overlap the other calls; inactive means mostly above about 0.92. Some of the results follow.

Assay: chemical genetic growth profiling, strain panel (AID 1159580);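 further: tested at 20 µM; growth read once vehicle control cultures reached saturation at 30 °C; 1 = growth at the plate median or of vehicle wells; lower values mean less growth of the strain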
Conditions: S. cerevisiae deletion strains, growth OD
[1] = locus YAL021C, strain ccr4, hits give low values
[2] = locus YAL026C, strain drs2, hits give low values
[3] = locus YAL030W, strain snc1, hits give low values
[4] = locus YBL061C, strain skt5, hits give low values
[5] = locus YBR009C, strain hhf1, hits give low values
[6] = locus YBR023C, strain chs3, hits give low values
[7] = locus YBR171W, strain sec66, hits give low values
[8] = locus YBR231C, strain swc5, hits give low values
[9] = locus YBR279W, strain paf1, hits give low values
[10] = locus YCL011C, strain gbp2, hits give low values
[11] = locus YCL016C, strain dcc1, hits give low values
[12] = locus YCL069W, strain vba3, hits give low values
[13] = locus YCR088W, strain abp1, hits give low values
[14] = locus YDL005C, strain med2, hits give low values
[15] = locus YDL040C, strain nat1, hits give low values
[16] = locus YDR001C, strain nth1, hits give low values
[17] = locus YDR069C, strain doa4, hits give low values
[18] = locus YDR137W, strain rgp1, hits give low values
[19] = locus YDR159W, strain sac3, hits give low values
[20] = locus YDR297W, strain sur2, hits give low values
[21] = locus YDR334W, strain swr1, hits give low values
[22] = locus YDR335W, strain msn5, hits give low values
[23] = locus YDR392W, strain spt3, hits give low values
[24] = locus YEL003W, strain gim4, hits give low values
[25] = locus YEL037C, strain rad23, hits give low values
[26] = locus YEL061C, strain CIN8 (second series), hits give low values
[27] = locus YER015W, strain faa2, hits give low values
[28] = locus YER016W, strain bim1, hits give low values
[29] = locus YER111C, strain swi4, hits give low values
[30] = locus YER155C, strain BEM2 (second series), hits give low values
[31] = locus YFR010W, strain ubp6, hits give low values
[32] = locus YGL167C, strain pmr1, hits give low values
[33] = locus YGL173C, strain kem1, hits give low values
[34] = locus YGL227W, strain vid30, hits give low values
[35] = locus YGL240W, strain doc1, hits give low values
[36] = locus YGL253W, strain hxk2, hits give low values
[37] = locus YHR013C, strain ard1, hits give low values
[38] = locus YHR027C, strain rpn1, hits give low values
[39] = locus YHR142W, strain chs7, hits give low values
[40] = locus YJL092W, strain hpr5, hits give low values
[41] = locus YJL095W, strain BCK1 (second series), hits give low values
[42] = locus YJL115W, strain asf1, hits give low values
[43] = locus YJL129C, strain trk1, hits give low values
[44] = locus YJL154C, strain vps35, hits give low values
[45] = locus YJL164C, strain tpk1, hits give low values
[46] = locus YJL166W, strain qcr8, hits give low values
[47] = locus YKL160W, strain elf1, hits give low values
[48] = locus YKR026C, strain gcn3, hits give low values
[49] = locus YKR091W, strain srl3, hits give low values
[50] = locus YLL001W, strain dnm1, hits give low values
[51] = locus YLL026W, hits give low values
[52] = locus YLL041C, strain sdh2, hits give low values
[53] = locus YLR027C, strain aat2, hits give low values
[54] = locus YLR221C, strain rsa3, hits give low values
[55] = locus YLR258W, strain gsy2, hits give low values
[56] = locus YLR262C, strain YPT6 (second series), hits give low values
[57] = locus YLR320W, strain mms22, hits give low values
[58] = locus YLR342W, strain FKS1, hits give low values
[59] = locus YLR357W, strain rsc2, hits give low values
[60] = locus YLR370C, strain arc18, hits give low values
[61] = locus YLR384C, strain iki3, hits give low values
[62] = locus YML120C, strain ndi1, hits give low values
[63] = locus YMR058W, strain fet3, hits give low values
[64] = locus YMR125W, strain sto1, hits give low values
[65] = locus YMR129W, hits give low values
[66] = locus YMR205C, strain PFK2, hits give low values
[67] = locus YMR231W, strain pep5, hits give low values
[68] = locus YNL071W, strain lat1, hits give low values
[69] = locus YNL209W, strain ssb2, hits give low values
[70] = locus YNL248C, strain rpa49, hits give low values
[71] = locus YNL322C, strain KRE1 (second series), hits give low values
[72] = locus YNR049C, strain mso1, hits give low values
[73] = locus YOR001W, strain rrp6, hits give low values
[74] = locus YOR070C, strain gyp1, hits give low values
[75] = locus YOR080W, strain dia2, hits give low values
[76] = locus YOR083W, strain WHI5, hits give low values
[77] = locus YOR106W, strain vam3, hits give low values
[78] = locus YOR265W, strain rbl2, hits give low values
[79] = locus YOR270C, strain vph1, hits give low values
[80] = locus YOR290C, strain snf2, hits give low values
[81] = locus YPL051W, strain arl3, hits give low values
[82] = locus YPL078C, strain atp4, hits give low values
[83] = locus YPL106C, strain sse1, hits give low values
[84] = locus YPL240C, strain hsp82, hits give low values

Measured: normalized growth

C=CC(N)CCC(=O)O (stereo unspecified)
inactive: locus YAL013W, strain DEP1, hits give low values 1.02 | [1] 0.971 | [2] 0.984 | [3] 0.985 | locus YAL040C, strain CLN3, hits give low values 1.07 | [4] 0.976 | [5] 0.99 | [6] 0.965 | [7] 0.955 | [8] 0.99 | [9] 0.986 | [10] 0.975 | [11] 0.976 | locus YCL061C, strain MRC1 (second series), hits give low values 1 | locus YCL061C, strain MRC1, hits give low values 0.973 | [12] 0.98 | [13] 0.986 | [14] 0.977 | [15] 0.984 | [16] 0.975 | [17] 0.992 | [18] 0.94 | locus YDR150W, strain NUM1, hits give low values 1 | [19] 1.01 | locus YDR195W, strain ref2 1 | [20] 0.986 | [21] 0.972 | [22] 0.981 | locus YDR363W, strain ESC2, hits give low values 0.993 | [23] 0.922 | [24] 0.996 | [25] 0.975 | [26] 0.982 | locus YER002W, strain NOP16, hits give low values 0.993 | [27] 0.992 | [28] 0.999 | [29] 0.973 | [30] 0.988 | [31] 0.972 | [32] 0.973 | [33] 0.975 | [34] 0.99 | [35] 0.993 | [36] 0.98 | locus YGR078C, strain PAC10, hits give low values 0.987 | locus YGR229C, strain SMI1, hits give low values 1.03 | [37] 0.973 | [38] 0.972 | [39] 0.94 | [40] 0.983 | [41] 0.987 | [42] 0.972 | [43] 0.977 | [44] 0.974 | [45] 0.979 | [46] 0.971 | locus YJL187C, strain SWE1, hits give low values 0.983 | locus YJR075W, strain HOC1, hits give low values 1.01 | [47] 0.964 | [48] 0.983 | [49] 0.985 | [50] 0.96 | [51] 1 | [52] 0.981 | [53] 0.984 | [54] 0.958 | [55] 0.981 | [56] 0.975 | [57] 0.952 | [58] 0.97 | [59] 0.971 | [60] 0.968 | [61] 0.965 | [62] 0.981 | [63] 0.98 | [64] 0.968 | [65] 0.988 | [66] 0.955 | [67] 0.97 | locus YMR307W, strain GAS1, hits give low values 1.02 | [68] 0.986 | locus YNL128W, strain TEP1, hits give low values 0.972 | locus YNL175C, strain NOP13, hits give low values 0.99 | locus YNL197C, strain WHI3, hits give low values 0.994 | [69] 0.991 | locus YNL224C, strain SQS1, hits give low values 0.991 | [70] 0.968 | [71] 0.967 | [72] 0.994 | [73] 0.996 | [74] 0.998 | [75] 0.974 | locus YOR083W, strain WHI5 (second series), hits give low values 0.991 | [76] 0.967 | [77] 0.961 | [78] 0.98 | [79] 0.939 | [80] 0.945 | [81] 0.973 | locus YPL055C, strain LGE1, hits give low values 1 | [82] 0.961 | [83] 0.971 | [84] 0.986

Cc1c(S(=O)(=O)O)oc2c1C(=O)C(=O)c1c-2ccc2c1CCCC2(C)C
active: [3] 0.92 | [5] 0.885 | [8] 0.889 | [10] 0.861 | [17] 0.874 | [18] 0.631 | [19] 0.808 | [23] 0.586 | [30] 0.779 | [35] 0.817 | [41] 0.912 | [43] 0.859 | [46] 0.893 | [47] 0.896 | [51] 0.924 | [53] 0.9 | [54] 0.891 | [56] 0.57 | [57] 0.871 | [62] 0.9 | [63] 0.839 | [65] 0.918 | [68] 0.726 | [76] 0.856 | [77] 0.821 | [81] 0.873 | [84] 0.921
inactive: [1] 0.946 | [2] 0.923 | [4] 0.954 | [6] 0.943 | [7] 0.937 | [9] 0.985 | [11] 0.958 | [12] 0.983 | [13] 0.946 | [14] 0.963 | [15] 0.959 | [16] 0.955 | locus YDR195W, strain ref2 0.974 | [20] 0.939 | [21] 0.924 | [22] 0.962 | [24] 0.928 | [25] 0.947 | [26] 0.956 | [27] 0.93 | [28] 0.94 | [29] 0.965 | [31] 0.943 | [32] 0.928 | [33] 0.965 | [34] 0.968 | [36] 0.982 | [37] 0.913 | [38] 0.962 | locus YHR030C, strain SLT2, hits give low values 0.982 | locus YHR079C, strain IRE1, hits give low values 0.959 | [39] 0.994 | [40] 0.956 | locus YJL095W, strain BCK1, hits give low values 0.979 | [42] 0.952 | [44] 0.969 | [45] 0.918 | locus YJR066W, strain TOR1, hits give low values 0.934 | [48] 0.932 | [49] 0.95 | [50] 0.962 | [52] 0.938 | locus YLR113W, strain HOG1, hits give low values 0.967 | [55] 0.95 | [58] 0.916 | [59] 0.905 | [60] 0.949 | [61] 0.926 | [64] 1 | [66] 0.912 | [67] 0.933 | locus YNL183C, strain NPR1, hits give low values 0.932 | [69] 0.955 | [70] 0.962 | [71] 0.916 | [72] 0.976 | [73] 0.935 | [74] 0.949 | [75] 0.93 | locus YOR231W, strain MKK1, hits give low values 0.98 | [78] 0.937 | [79] 0.956 | [80] 0.95 | [82] 0.931 | [83] 0.857 | locus YPL256C, strain CLN2, hits give low values 0.968
